The values below come from PubChem BioAssay (EPA / NIEHS).

The nature of test [1]: ATG_TAL_CIS: Attagene CIS-FACTORIAL HepG2 Assay for human TAL Basal Promoter (AID 2282966; active = hit-call score of the fitted dose curve at least 0.9, where 1 is the maximum; inactive = score below 0.9;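 note: background control endpoint measuring basal TAL promoter reporter mRNA not a specific factor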). The note with it: HepG2 Attagene cis-factorial TAL promoter reporter; actives raise or lower the signal. The method in brief: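 HepG2 cells transiently transfected with multiplexed cis-promoter reporter units, dosed 24 h. Reporter mRNA quantified by RT-PCR, 6-FAM labelling, HpaI digestion and capillary electrophoresis; TAL basal promoter serves as background control, fitted bidirectionally versus DMSO.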

A short description of test [2]: ATG_TGFb_CIS: Attagene CIS-FACTORIAL HepG2 Assay for human Transforming Growth Factor (TGF) (AID 2282967; active = hit-call score of the fitted dose curve at least 0.9, where 1 is the maximum; inactive = score below 0.9). As to conditions: HepG2 Attagene CIS TGFb reporter, mRNA transcription; actives raise or lower the signal. The procedure, abridged: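 Readout: fluorescently labeled reporter cDNA fragments resolved by capillary electrophoresis after RT-PCR. Transfected HepG2 cells dosed for 24 h; endogenous TF activity at TGFB1-linked cis element; gain or loss fitted relative to DMSO.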

In test [3] the target is Steroid hormone receptor ERR1 (Homo sapiens) (UniProt P11474). The experiment in a line: ATG_ERRa_TRANS: Attagene TRANS-FACTORIAL HepG2 Assay for human Estrogen-Related Receptor alpha (ERRa) (AID 2282971). As to conditions: HepG2 Attagene TRANS reporter, ERRa transactivation. The method in brief:
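HepG2 cells transiently transfected with GAL4-UAS reporter units and chimeric NR-Gal4 constructs; after 24 hour compound incubation, reporter mRNA quantified by RT-PCR, fluorescent labelling and capillary electrophoresis, gain of signal versus DMSO.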

Test [4] has as its target X-box-binding protein 1 (Homo sapiens) (UniProt P17861). The experiment in a line: ATG_Xbp1_CIS: Attagene CIS-FACTORIAL HepG2 Assay for human X-box Binding Protein 1 (XBP1) (AID 2282972; active = hit-call score of the fitted dose curve at least 0.9, where 1 is the maximum; inactive = score below 0.9). The note with it: HepG2 XBP1 cis-element reporter, Attagene multiplex; actives raise or lower the signal. The procedure, abridged:
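HepG2, transient MRTU transfection (cis-promoter driven), 24 h compound exposure. Total RNA → oligo(dT) RT → PCR → 6-FAM labeling → HpaI cut → CE. Bidirectional fit vs DMSO.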

Test [5] in a line: ATG_M_19_TRANS: Attagene TRANS-FACTORIAL HepG2 Assay for M19 Transcription Factor (Internal Marker) (AID 2282974). The note with it: HepG2 Attagene TRANS-FACTORIAL M19 internal marker reporter. The method in brief: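 HepG2 transiently transfected with GAL4-UAS multiplex reporter constructs, exposed 24 h; reporter RNA quantified by RT-PCR, 6-FAM labeling, HpaI digestion and capillary electrophoresis; internal background marker fitted upward versus DMSO.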

Test [6] in a line: ATG_GAL4_TRANS: Attagene TRANS-FACTORIAL HepG2 Assay for GAL4 (Internal Marker) (AID 2282976). As to conditions: HepG2 Attagene TRANS GAL4 internal marker reporter. The method in brief: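 Background-control readout: GAL4-UAS reporter transcript in transiently transfected HepG2 cells after 24 h compound exposure. Measured by RT-PCR, 6-FAM primer extension, HpaI digest and capillary electrophoresis; gain-of-signal fit versus DMSO.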

The target of test [7] is Oxysterols receptor LXR-alpha (Homo sapiens) (UniProt Q13133). The experiment in a line: ATG_LXRa_TRANS: Attagene TRANS-FACTORIAL HepG2 Assay for human Liver X Receptor alpha (LXRa) (AID 2282980). As to conditions: HepG2 Attagene TRANS reporter, LXRa transactivation. The method in brief: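 HepG2 cells transiently transfected with GAL4-UAS reporter units for chimeric NR-Gal4 proteins, exposed to chemicals for 24 h. Reporter mRNA quantified by RT-PCR and capillary electrophoresis; gain of signal fitted relative to DMSO.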

For test [8], the target named is Hepatocyte nuclear factor 4-alpha (Homo sapiens) (UniProt P41235). The experiment in a line: ATG_HNF4a_TRANS: Attagene TRANS-FACTORIAL HepG2 Assay for human Hepatocyte Nuclear Factor 4 alpha (HNF4a) (AID 2282982). The note with it: HepG2 HNF4a transactivation reporter, mRNA readout. The method in brief: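 Cells used were human HepG2, transiently carrying GAL4-UAS reporter units read out against exogenous NR-GAL4 chimeras. Reporter transcript levels after 24 h dosing were quantified by fluorescent RT-PCR and capillary electrophoresis.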

Test [9] is described as follows: ATG_M_32_TRANS: Attagene TRANS-FACTORIAL HepG2 Assay for M32 Transcription Factor (Internal Marker) (AID 2282984). The note with it: HepG2 Attagene TRANS M32 internal marker reporter. The method in brief: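 Human hepatoma HepG2, transient MRTU transfection, 24 h treatment. RNA → RT-PCR → fluorescent primer extension → HpaI digest (2 h, 37 C) → CE. Positive-direction fit vs DMSO.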

In test [10] the target is Nuclear receptor subfamily 4 group A member 2 (Homo sapiens) (UniProt P43354). The experiment in a line: ATG_NURR1_TRANS: Attagene TRANS-FACTORIAL HepG2 Assay for human Nuclear Receptor Related Protein 1 (NURR1) (AID 2282985). As to conditions: HepG2 Attagene TRANS reporter, mRNA readout. The method in brief: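 After 24 h chemical dosing, total RNA from transiently transfected HepG2 cells was reverse-transcribed and reporter cDNA PCR-amplified, FAM-labelled and analysed by capillary electrophoresis. Activity fitted in positive direction, DMSO as negative control.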

The target of test [11] is Transcriptional activator Myb (Homo sapiens) (UniProt P10242). The experiment in a line: ATG_Myb_CIS: Attagene CIS-FACTORIAL HepG2 Assay for human Myeloblastosis (Myb) Proto-Oncogene Transcription Factor (AID 2282986; active = hit-call score of the fitted dose curve at least 0.9, where 1 is the maximum; inactive = score below 0.9). The note with it: HepG2 Attagene CIS-FACTORIAL Myb reporter transcription; actives raise or lower the signal. The procedure, abridged:
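Transiently transfected HepG2 cells carrying a multiplexed cis-promoter reporter set report endogenous Myb activity after 24 h compound exposure. Reporter mRNA is read by RT-PCR with capillary electrophoresis of fluorescent products, fitted bidirectionally against DMSO.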

Test [12] addresses Estrogen-related receptor gamma (Homo sapiens) (UniProt P62508). The experiment in a line: ATG_ERRg_TRANS: Attagene TRANS-FACTORIAL HepG2 Assay for human Estrogen-Related Receptor gamma (ERRg) (AID 2282977).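 Note: hits increase reporter signal over DMSO so potencies reflect activators.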 As to conditions: HepG2 Attagene TRANS reporter, ERRg transactivation. The method in brief:
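HepG2 cells transiently transfected with multiplexed GAL4-UAS reporter units driven by chimeric NR-Gal4 proteins; 24 h exposure. Reporter mRNA quantified by RT-PCR, fluorescent labelling, HpaI digestion and capillary electrophoresis; gain of signal vs DMSO.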

Test [13] addresses Bile acid receptor (Homo sapiens) (UniProt Q96RI1). The test can be described thus: ATG_FXR_TRANS: Attagene TRANS-FACTORIAL HepG2 Assay for Farnesoid X Receptor (FXR) (AID 2282979).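 Note: hits raise reporter mRNA above DMSO so AC50 marks FXR activation.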 As to conditions: HepG2 Attagene TRANS FXR-GAL4 reporter transcription. The method in brief: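 HepG2 cells were transiently transfected with GAL4-UAS reporters driven by chimeric NR-Gal4 proteins and dosed for 24 h. Reporter mRNA was quantified by RT-PCR, fluorescent labelling, HpaI digestion and capillary electrophoresis, with gain of signal scored versus DMSO.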

Test [14] deals with Oxysterols receptor LXR-beta (Homo sapiens) (UniProt P55055). The experiment in a line: ATG_LXRb_TRANS: Attagene TRANS-FACTORIAL HepG2 Assay for human Liver X Receptor beta (LXRb) (AID 2282981). As to conditions: HepG2 Attagene TRANS GAL4-LXRb reporter, mRNA. The procedure, abridged: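 In this TRANS format, exogenous chimeric NR-Gal4 protein activity, not endogenous factors, drives reporter expression in transfected human HepG2 cells. Exposure lasted 24 h; reporter mRNA was read by fluorescent capillary electrophoresis.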

Test [15] in a line: ATG_M_06_TRANS: Attagene TRANS-FACTORIAL HepG2 Assay for M06 Transcription Factor (Internal Marker) (AID 2282983).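 For AC50: potency for rise in reporter mRNA above DMSO baseline.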 As to conditions: HepG2 Attagene TRANS M06 internal marker reporter. The method in brief: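 HepG2 cells transiently transfected with GAL4-UAS multiple reporter units, dosed 24 h. Reporter RNA reverse-transcribed, PCR-amplified, 6-FAM-labeled, HpaI-digested and quantified by capillary electrophoresis; this internal-marker signal fitted upward relative to DMSO.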

The target of test [16] is Estrogen receptor (Homo sapiens) (UniProt P03372). The test can be described thus: ATG_ERa_TRANS: Attagene TRANS-FACTORIAL HepG2 Assay for human Estrogen Receptor alpha (ERa) (AID 2282970). The note with it: HepG2 Attagene TRANS ERa GAL4 reporter, mRNA. The method in brief: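 HepG2 cells transiently transfected with multiplexed GAL4-UAS reporter units read out chimeric NR-Gal4 activity. After 24 h compound exposure, reporter mRNA was quantified by RT-PCR, 6-FAM labeling, HpaI digestion and capillary electrophoresis, relative to DMSO.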

Test [17] addresses Glucocorticoid receptor (Homo sapiens) (UniProt P04150). The experiment in a line: ATG_GR_TRANS: Attagene TRANS-FACTORIAL HepG2 Assay for human Glucocorticoid Receptor (GR) (AID 2282978).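 Note: activators score as hits since higher reporter transcript over DMSO is fitted.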 The note with it: HepG2 Attagene TRANS GR reporter, mRNA transcription. The procedure, abridged: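 HepG2 cells transiently transfected with GAL4-UAS reporter units and exogenous GR-Gal4 chimera, dosed 24 h. Reporter mRNA by RT-PCR, FAM labeling, HpaI digest and capillary electrophoresis; gain-of-signal fit versus DMSO.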

Molecules are shown by their SMILES. Results filed as inconclusive are left out. Calls of active or inactive are those of the source. Rule for the calls, unless noted: active = hit-call score of the fitted dose curve at least 0.9, where 1 is the maximum; inconclusive = response in the unintended direction; inactive = score below 0.9.

Bile acid receptor (Homo sapiens), sequence (Q96RI1 whole entry, looked up, the tested form may be a part): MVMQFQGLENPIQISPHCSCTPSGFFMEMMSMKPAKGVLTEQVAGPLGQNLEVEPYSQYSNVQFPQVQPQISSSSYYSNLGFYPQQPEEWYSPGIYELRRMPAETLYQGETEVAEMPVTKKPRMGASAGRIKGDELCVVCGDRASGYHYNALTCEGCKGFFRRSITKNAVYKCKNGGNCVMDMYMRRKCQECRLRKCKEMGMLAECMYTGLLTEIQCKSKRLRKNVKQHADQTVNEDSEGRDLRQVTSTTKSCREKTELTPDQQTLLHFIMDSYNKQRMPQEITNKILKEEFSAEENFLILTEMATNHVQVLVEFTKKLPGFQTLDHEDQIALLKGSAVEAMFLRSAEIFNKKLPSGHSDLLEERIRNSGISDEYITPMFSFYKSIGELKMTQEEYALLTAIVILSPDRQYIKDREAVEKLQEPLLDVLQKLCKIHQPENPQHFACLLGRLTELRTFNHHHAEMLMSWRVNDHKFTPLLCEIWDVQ
Hepatocyte nuclear factor 4-alpha (Homo sapiens), sequence (P41235 whole entry, looked up, the tested form may be a part): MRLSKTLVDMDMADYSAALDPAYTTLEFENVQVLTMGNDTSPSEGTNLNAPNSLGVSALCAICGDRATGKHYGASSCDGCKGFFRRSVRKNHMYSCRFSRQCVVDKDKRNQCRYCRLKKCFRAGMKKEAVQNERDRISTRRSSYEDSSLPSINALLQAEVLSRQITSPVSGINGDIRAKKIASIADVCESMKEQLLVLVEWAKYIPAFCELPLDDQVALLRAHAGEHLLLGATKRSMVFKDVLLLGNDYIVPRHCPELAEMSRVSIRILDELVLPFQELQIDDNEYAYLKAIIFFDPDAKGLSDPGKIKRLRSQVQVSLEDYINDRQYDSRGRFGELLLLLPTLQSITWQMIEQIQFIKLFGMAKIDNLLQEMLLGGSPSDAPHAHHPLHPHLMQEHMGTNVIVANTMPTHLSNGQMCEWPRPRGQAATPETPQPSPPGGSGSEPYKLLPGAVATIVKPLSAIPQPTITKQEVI
Nuclear receptor subfamily 4 group A member 2 (Homo sapiens), sequence (P43354 whole entry, looked up): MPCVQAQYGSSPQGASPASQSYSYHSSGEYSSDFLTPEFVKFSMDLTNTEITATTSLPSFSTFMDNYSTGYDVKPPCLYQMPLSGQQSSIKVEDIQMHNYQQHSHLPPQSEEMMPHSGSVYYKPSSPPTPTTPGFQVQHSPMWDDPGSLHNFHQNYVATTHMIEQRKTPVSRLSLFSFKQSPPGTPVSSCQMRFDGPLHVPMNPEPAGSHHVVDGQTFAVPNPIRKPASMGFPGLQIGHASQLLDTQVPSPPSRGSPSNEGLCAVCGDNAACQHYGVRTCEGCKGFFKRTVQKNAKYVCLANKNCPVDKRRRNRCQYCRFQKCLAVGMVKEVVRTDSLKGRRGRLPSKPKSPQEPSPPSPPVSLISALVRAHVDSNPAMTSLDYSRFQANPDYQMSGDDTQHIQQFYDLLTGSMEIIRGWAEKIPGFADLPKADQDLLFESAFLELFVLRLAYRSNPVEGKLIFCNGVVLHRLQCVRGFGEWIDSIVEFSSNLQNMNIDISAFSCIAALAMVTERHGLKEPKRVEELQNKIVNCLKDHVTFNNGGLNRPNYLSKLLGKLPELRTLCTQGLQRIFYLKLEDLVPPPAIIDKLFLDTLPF
Transcriptional activator Myb (Homo sapiens), sequence (P10242 whole entry, looked up): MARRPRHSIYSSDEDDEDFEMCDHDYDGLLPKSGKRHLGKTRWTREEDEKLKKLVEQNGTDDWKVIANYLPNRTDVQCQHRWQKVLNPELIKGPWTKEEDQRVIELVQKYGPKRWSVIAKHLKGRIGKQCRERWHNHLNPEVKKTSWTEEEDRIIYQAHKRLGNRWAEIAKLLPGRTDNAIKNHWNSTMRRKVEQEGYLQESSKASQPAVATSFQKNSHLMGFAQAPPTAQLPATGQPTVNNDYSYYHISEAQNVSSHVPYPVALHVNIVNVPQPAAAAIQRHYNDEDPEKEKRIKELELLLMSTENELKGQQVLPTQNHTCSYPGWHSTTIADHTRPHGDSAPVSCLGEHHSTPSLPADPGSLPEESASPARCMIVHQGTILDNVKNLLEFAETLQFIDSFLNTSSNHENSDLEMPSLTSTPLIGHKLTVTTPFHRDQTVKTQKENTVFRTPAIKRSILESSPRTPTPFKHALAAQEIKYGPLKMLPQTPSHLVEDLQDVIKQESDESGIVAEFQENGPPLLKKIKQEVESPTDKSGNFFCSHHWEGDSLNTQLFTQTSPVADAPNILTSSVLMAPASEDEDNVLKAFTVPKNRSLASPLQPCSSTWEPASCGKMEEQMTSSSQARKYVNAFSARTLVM
Oxysterols receptor LXR-alpha (Homo sapiens), sequence (Q13133 whole entry, looked up, the tested form may be a part): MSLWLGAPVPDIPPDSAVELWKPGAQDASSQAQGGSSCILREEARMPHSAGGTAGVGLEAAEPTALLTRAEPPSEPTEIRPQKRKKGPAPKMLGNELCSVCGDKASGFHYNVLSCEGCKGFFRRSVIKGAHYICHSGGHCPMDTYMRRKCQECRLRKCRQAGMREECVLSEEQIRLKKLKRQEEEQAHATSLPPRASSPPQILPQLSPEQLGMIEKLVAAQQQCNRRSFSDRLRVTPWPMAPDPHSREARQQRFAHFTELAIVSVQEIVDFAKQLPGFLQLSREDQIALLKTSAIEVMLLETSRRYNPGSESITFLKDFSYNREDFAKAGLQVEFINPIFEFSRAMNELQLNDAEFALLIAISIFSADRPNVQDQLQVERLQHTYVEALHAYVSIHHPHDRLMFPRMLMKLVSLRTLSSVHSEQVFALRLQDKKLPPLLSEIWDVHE
Steroid hormone receptor ERR1 (Homo sapiens), sequence (P11474 whole entry, looked up, the tested form may be a part): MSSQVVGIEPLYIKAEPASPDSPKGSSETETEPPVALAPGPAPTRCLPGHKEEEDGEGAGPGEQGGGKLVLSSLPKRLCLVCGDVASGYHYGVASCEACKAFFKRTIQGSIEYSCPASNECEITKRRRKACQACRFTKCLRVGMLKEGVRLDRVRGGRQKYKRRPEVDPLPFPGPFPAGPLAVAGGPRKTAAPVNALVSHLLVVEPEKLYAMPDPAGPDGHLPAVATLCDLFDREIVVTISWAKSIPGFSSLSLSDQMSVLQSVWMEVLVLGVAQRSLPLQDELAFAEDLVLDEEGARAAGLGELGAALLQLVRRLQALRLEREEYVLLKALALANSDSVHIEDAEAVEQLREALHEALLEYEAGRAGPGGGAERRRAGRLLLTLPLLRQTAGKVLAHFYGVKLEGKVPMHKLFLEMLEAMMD
X-box-binding protein 1 (Homo sapiens), sequence (P17861 whole entry, looked up): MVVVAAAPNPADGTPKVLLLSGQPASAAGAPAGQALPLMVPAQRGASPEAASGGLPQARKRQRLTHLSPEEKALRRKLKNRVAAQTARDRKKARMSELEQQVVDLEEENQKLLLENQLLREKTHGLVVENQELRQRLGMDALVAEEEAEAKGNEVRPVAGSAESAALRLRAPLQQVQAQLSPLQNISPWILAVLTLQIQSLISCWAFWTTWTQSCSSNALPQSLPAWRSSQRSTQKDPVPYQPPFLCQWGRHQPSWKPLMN
Estrogen-related receptor gamma (Homo sapiens), sequence (P62508 whole entry, looked up, the tested form may be a part): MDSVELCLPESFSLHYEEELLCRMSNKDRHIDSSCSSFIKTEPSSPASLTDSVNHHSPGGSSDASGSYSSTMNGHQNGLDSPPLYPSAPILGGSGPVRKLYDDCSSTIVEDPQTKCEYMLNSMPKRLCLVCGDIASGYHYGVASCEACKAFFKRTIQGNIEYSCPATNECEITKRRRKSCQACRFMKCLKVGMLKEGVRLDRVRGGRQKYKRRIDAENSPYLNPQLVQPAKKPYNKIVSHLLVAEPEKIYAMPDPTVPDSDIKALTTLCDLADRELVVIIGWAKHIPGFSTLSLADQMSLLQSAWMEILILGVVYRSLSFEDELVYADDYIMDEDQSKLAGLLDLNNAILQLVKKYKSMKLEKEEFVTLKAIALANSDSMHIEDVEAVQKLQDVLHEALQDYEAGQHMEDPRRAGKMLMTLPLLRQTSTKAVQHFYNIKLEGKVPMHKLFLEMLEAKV
Oxysterols receptor LXR-beta (Homo sapiens), sequence (P55055 whole entry, looked up, the tested form may be a part): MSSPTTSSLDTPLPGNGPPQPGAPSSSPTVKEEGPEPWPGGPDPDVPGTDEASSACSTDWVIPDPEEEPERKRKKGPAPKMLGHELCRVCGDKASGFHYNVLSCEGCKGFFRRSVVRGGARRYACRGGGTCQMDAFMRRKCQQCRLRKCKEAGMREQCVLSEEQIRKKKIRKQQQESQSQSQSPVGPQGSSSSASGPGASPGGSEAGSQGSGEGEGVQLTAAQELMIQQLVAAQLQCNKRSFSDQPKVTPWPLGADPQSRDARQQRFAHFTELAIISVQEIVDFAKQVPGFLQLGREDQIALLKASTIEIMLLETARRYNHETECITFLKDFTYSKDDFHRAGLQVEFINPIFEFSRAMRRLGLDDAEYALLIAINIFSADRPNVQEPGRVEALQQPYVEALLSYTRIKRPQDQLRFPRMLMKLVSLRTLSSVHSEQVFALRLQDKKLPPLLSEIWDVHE
Estrogen receptor (Homo sapiens), sequence (P03372 whole entry, looked up, the tested form may be a part): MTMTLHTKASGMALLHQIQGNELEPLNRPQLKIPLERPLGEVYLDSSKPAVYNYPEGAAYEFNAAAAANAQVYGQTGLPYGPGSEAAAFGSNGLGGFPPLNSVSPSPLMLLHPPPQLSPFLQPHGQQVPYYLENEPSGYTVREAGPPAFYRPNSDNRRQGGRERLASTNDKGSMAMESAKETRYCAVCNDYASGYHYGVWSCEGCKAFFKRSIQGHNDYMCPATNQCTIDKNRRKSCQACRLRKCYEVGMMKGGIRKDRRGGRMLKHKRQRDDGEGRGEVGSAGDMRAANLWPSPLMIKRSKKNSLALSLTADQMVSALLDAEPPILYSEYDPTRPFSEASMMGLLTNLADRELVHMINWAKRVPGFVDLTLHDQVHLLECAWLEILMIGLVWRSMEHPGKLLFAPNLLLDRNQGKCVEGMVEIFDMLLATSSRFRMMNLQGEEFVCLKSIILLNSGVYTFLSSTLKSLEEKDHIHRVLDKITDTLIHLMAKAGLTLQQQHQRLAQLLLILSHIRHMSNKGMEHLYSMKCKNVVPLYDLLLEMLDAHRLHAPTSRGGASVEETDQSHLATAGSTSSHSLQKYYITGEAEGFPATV

`CCOC(=O)CP(=O)(OCC)OCC`: the result in [1], in test [2], in test [3], in [4], in [5] and in test [6] was inactive. Also, the molecule was called inactive in test [7], in [8], in test [9], in [10] and in test [11].
Regarding `CCC[CH2][Sn]([Cl])([Cl])[Cl]`, the result in test [1], in [2], in [3], in [4], in [5] and in test [12] was inactive. For the same molecule, the outcome in test [13], in test [8] and in test [11] was inactive.
As to `Cc1ccccc1N`, the result in test [1], in test [2], in test [4], in test [5], in test [14] and in test [8] was inactive. For the same molecule, the result in test [9], in [10] and in [11] was inactive.
Regarding `O=[N+]([O-])c1c(Cl)c(Cl)cc(Cl)c1Cl`, the call in test [1], in test [2], in test [4], in test [5], in [12] and in test [9] was inactive. In addition, the outcome in test [11] was inactive.
For `CCCCOCCOC(C)=O`, the result in test [1], in [2], in test [3], in test [4], in test [5] and in test [6] was inactive. Moreover, the molecule was classed as inactive in test [7], in test [15], in test [9] and in test [11].
In the case of `CC(C)(C)c1cc(O)ccc1O`, the call in [1], in test [2], in test [17], in [15], in [9] and in test [11] was inactive. The AC50 (in general, the concentration at which the activity in the assay is half-maximal) in [16] is 33.6 µM (active); in test [4], 109 µM (active).
Take `N#CN=C(N)N`: the molecule was called inactive in test [1], in test [2], in test [4], in [13], in test [7] and in test [8]. The molecule was classed as inactive in test [15], in [9], in test [10] and in test [11].
For the molecule `O=P(O)(O)CN(CP(=O)(O)O)CP(=O)(O)O`, the molecule was classed as inactive in test [1], in test [2], in [4], in [5], in test [17] and in [8]. Besides, the molecule was classed as inactive in [9], in [10] and in [11].
In the case of `CCC[CH2][Sn]([CH2]CCC)([CH2]CCC)[O]C(=O)c1ccccc1`, the molecule was called inactive in test [1], in [2], in test [4], in test [9] and in [11]. Also, the AC50 was 0.638 µM (active) in [8], 0.703 µM (active) in test [15] and 0.0161 µM (active) in test [10].
Consider `CC(=O)[O][Hg][c]1ccccc1`, for which the call in test [1], in test [2], in [3], in test [13], in test [7] and in test [14] was inactive. Also, the outcome in test [15] and in test [11] was inactive. In [4], the AC50 is 3.71 µM (active).
